Drawing on PubChem BioAssay (NCI), this text covers growth for 9 compounds.

Common to all, as to assay: NCI-60 one-dose screen, 48 h (100 = growth as untreated, 0 = no growth, -100 = all killed)
Assay [1] concerns RPMI-8226 leukemia. The settings on record: 10 µM unless noted.
Assay [2] concerns OVCAR-8 ovarian. The settings on record: 10 µM unless noted.
The test system of assay [3] is OVCAR-5 ovarian. Particulars: 10 µM unless noted.
The subject of assay [4] is OVCAR-4 ovarian. Particulars: 10 µM unless noted.
Assay [5] has as its system SK-OV-3 ovarian. Particulars: 10 µM unless noted.
Assay [6] relates to IGROV1 ovarian. The settings on record: 10 µM unless noted.
In assay [7] the test system is OVCAR-3 ovarian. The settings on record: 10 µM unless noted.
Assay [8] has as its system HS 578T breast. Particulars: 10 µM.
The test system of assay [9] is NCI/ADR-RES ovarian. The settings on record: 10 µM unless noted.
The test system of assay [10] is T-47D breast. The settings on record: 10 µM unless noted.
Assay [11] has as its system BT-549 breast. The settings on record: 10 µM unless noted.
The subject of assay [12] is MDA-MB-435 melanoma. Particulars: 10 µM unless noted.
In assay [13] the test system is SW-620 colon. The settings on record: 10 µM unless noted.
Assay [14] has as its system MCF7 breast. The settings on record: 10 µM unless noted.
The test system of assay [15] is HCC-2998 colon. The settings on record: 10 µM unless noted.
Assay [16] relates to HCT-116 colon. Particulars: 10 µM unless noted.
In assay [17] the test system is KM12 colon. The settings on record: 10 µM unless noted.

This is part of a sample that, as a whole, favours compounds with a hit. Of some 83,000 tested, about 20% had one in any assay.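 Growth was measured after 48 h exposure to one concentration of compound in 96-well plates. Values under 10 count as active.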 Values without a mark were called inactive. Calls of active or inactive are those of the source.

Take `COc1ccc(C(=O)c2c(N)nc3n2CCCC3)cc1OC`: the growth in assay [1] is 99.3%; in assay [2], 95.4%; in [3], 111%; in [4] it was 107%; in assay [5], 105%; in assay [6], 99.4%. In addition, the growth in [7] is 109%; in [8], 108%; in assay [9], 107%; in assay [10], 101%; in assay [11], 93.9%; in assay [12], 104%. In addition, the growth was 101% in assay [13], 99% in [14] and 114% in assay [15].

For the compound `COCCn1c(Nc2ccc(C(=O)NO)cc2)nc2ccccc21`, the growth in assay [1] was 44%; in assay [2], 37.3%; in assay [3], 47.4%; in [4], 72.2%; in assay [5], 49.2%; in [6], 57.5%. For the same compound, the growth in [7] is 83.5%; in [8], 80.7%; in [9], -9.22% (active); in assay [10] it was 35.3%; in assay [11], 86.6%; in assay [12], 46%. In addition, the growth in [13] is 29.6%; in [14], 61.4%; in assay [16] it was 19.4%; in assay [15] it was 73.3%; in assay [17], 51.9%.

As to `COc1cccc(CC(C)=C(c2ccc(OCCCN(C)C)cc2)c2ccc(OCCCN(C)C)cc2)c1`, the growth was -53.9% (active) in [1]; -78.7% (active) in assay [2]; -86.5% (active) in assay [3]; -22.2% (active) in [4]; -88.6% (active) in [5]; -82.6% (active) in assay [6]. In addition, the growth in [7] was -89.9% (active); in [8] it was -41.4% (active); in [9] it was -70% (active); in assay [10] it was -68.2% (active); in assay [11] it was 55.3%; in assay [12], -91.7% (active). The growth in assay [13] is -80.1% (active); in assay [14], -73.6% (active); in [16], -75.6% (active); in assay [15] it was -71% (active); in assay [17], -83% (active).

As for `NC(=O)Nc1ccc2ncnc(Nc3cccc(O)c3)c2c1`, the growth in [1] was 112%; in assay [2], 98.9%; in assay [3], 98.1%; in assay [4] it was 112%; in [5], 87.5%; in assay [6], 107%. The growth is 82.8% in [7]; 105% in assay [8]; 96.7% in [9]; 76.6% in [10]; 108% in assay [11]; 101% in assay [12]. Further, the growth in [13] is 99.1%; in assay [14] it was 97.3%; in [16] it was 109%; in assay [15], 102%; in assay [17], 96.1%.

With `COc1ccc2[nH]c(O)c(/C=c3/ccc4c(c3)N=C(c3ccc(C(F)(F)F)cc3)N=4)c2c1`, the growth in assay [1] is 77.1%; in assay [2], 87.1%; in [3], 113%; in assay [4], 80.5%; in assay [5], 112%; in [6], 55.2%. Also, the growth in [7] was 77.5%; in [8] it was 72.8%; in assay [9] it was 84.7%; in assay [10], 57.4%; in assay [11], 81.2%; in [12], 76.5%. For the same compound, the growth in assay [13] is 86.4%; in [14], 45.1%; in assay [16] it was 56%; in assay [15], 97.7%; in assay [17] it was 75.1%.

Consider `Brc1ccccc1Cn1c(-c2cncs2)nc2ccccc21`, for which the growth is 43.3% in [1]; 79.2% in assay [2]; 70.8% in assay [3]; 72.4% in assay [4]; 92.2% in assay [5]; 86.9% in assay [6]. Besides, the growth was 86.6% in assay [7]; 69.5% in assay [8]; 83.5% in [9]; 72.2% in assay [10]; 85.4% in assay [11]; 110% in [12]. The growth in [13] was 88.4%; in [14], 98.9%; in assay [16] it was 73.3%; in assay [15], 92%; in assay [17], 76.7%.

On to `O=C(/C=C/c1cc([N+](=O)[O-])ccc1Cl)c1ccccc1`, for which the growth in [1] was 20.9%; in assay [2], 96.3%; in assay [3] it was 96.1%; in assay [4] it was 97.2%; in assay [5], 95.4%; in assay [6], 70.5%. The growth in assay [7] is 102%; in [8], 98.6%; in assay [9], 93.6%; in assay [10] it was 72.3%; in assay [11], 86.3%; in assay [12] it was 86%. Also, the growth was 6.41% (active) in assay [13]; 20.6% in assay [14]; -100% (active) in [16]; 103% in [15]; 5.35% (active) in assay [17].

`C=CCn1c(SCC(=O)Nc2ccc(/C(C)=N\O)cc2)nnc1-c1cc(-c2ccc(Cl)cc2)nc2ccccc12`: the growth in [1] is 9% (active); in assay [2], 24%; in [3], 56.7%; in [4] it was 35%; in [5], 52.6%; in [6], -13.8% (active). The growth in [7] is 31.1%; in assay [8], 67.1%; in [9], 2.18% (active); in [10], 7.73% (active); in [11], 33.5%; in [12], 30.8%. Besides, the growth was 41.1% in [13]; 14% in assay [14]; 19.5% in assay [16]; 21% in assay [15]; 16.5% in [17].

`C=CCn1c(SCC(=O)Nc2ccc(/C(C)=N\O)cc2)nnc1-c1cc(-c2ccccc2)nc2ccccc12`: the growth in assay [1] was 47.1%; in assay [2], 53.5%; in assay [3], 85.8%; in [4] it was 75%; in assay [5], 79.6%; in [6] it was 0.364% (active). In addition, the growth in [7] is 58.3%; in [8], 85.8%; in [9] it was 52.8%; in assay [10] it was 15.2%; in [11], 54%; in assay [12], 56.1%. The growth in assay [13] is 51.9%; in assay [14] it was 21%; in [16], 44%; in [15], 62.1%; in [17], 44.8%.
